Active and inactive are the calls of the source. The calls were made as follows: active = hit-call score of the fitted dose curve at least 0.9, where 1 is the maximum; inactive = score below 0.9.
Tests used:
Details in all cases: mRNA level, 48 h; actives raise or lower the signal
[1] = read-out: MicroRNA 122 (MIR122), gene 406906; experiment: LTEA_HepaRG_MIR122: Life Technologies and Expression Analysis (LTEA) Assay for MicroRNA 122 (MIR122) using HepaRG (AID 2283516); also: the transcript read is the microRNA miR-122
Outline: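 qRT-PCR read-out (TaqMan, Fluidigm array), normalized to three housekeeping genes; HepaRG cells dosed 48 h at 8 concentrations up to 100 uM in 0.5% DMSO, duplicate; gain or loss fitted against DMSO baseline.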

[2] = read-out: matrix metalloproteinase-10 (MMP10), MMP10 (gene 4319); experiment: LTEA_HepaRG_MMP10: Life Technologies and Expression Analysis (LTEA) Assay for matrix metalloproteinase-10 (MMP10) using HepaRG (AID 2283517)
Outline: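 In differentiated HepaRG cultures kept in 0.5% DMSO, test chemicals act for 48 h over an eight-point range with a top dose of 100 uM. Expression is then quantified by TaqMan RT-PCR against ACTB, GAPDH and POLR2A.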

MYC, MYC (gene 4609) = experiment: LTEA_HepaRG_MYC: Life Technologies and Expression Analysis (LTEA) Assay for MYC using HepaRG (AID 2283518)
Outline: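 HepaRG, ~100,000 cells/well, collagen I; 48 h plating; serum-free induction medium; 48 h dosing, duplicate, 100 uM top, half-log, 0.5% DMSO; total RNA → qRT-PCR MYC; gain/loss fit vs DMSO.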

[3] = read-out: matrix metalloproteinase-3 (MMP3), MMP3 (gene 4314); experiment: LTEA_HepaRG_MMP3: Life Technologies and Expression Analysis (LTEA) Assay for matrix metalloproteinase-3 (MMP3) using HepaRG (AID 2283519)
Outline: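 Human liver HepaRG cultures received chemicals (top concentration 100 uM, 0.5% DMSO) for 48 h in duplicate. MMP3 mRNA induction or loss was then assessed via TaqMan qRT-PCR with housekeeping-gene normalisation.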

[4] = read-out: Paternally Expressed 10 (PEG10), PEG10 (gene 23089); experiment: LTEA_HepaRG_PEG10: Life Technologies and Expression Analysis (LTEA) Assay for Paternally Expressed 10 (PEG10) using HepaRG (AID 2283520);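 as to AC50: differentiated HepaRG human liver cells in serum-free induction medium with 0.5% DMSO; PEG10 transcript by qRT-PCR normalised to ACTB GAPDH and POLR2A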
Outline: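 qRT-PCR read-out: PEG10 mRNA normalised to three housekeeping genes, fitted bidirectionally against 0.5% DMSO vehicle. HepaRG cells received test chemicals for 48 h in serum-free induction medium, 8 points, top 100 uM, half-log steps.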

[5] = read-out: Nuclear factor NF-kappa-B p105 subunit (Homo sapiens) (UniProt P19838); experiment: LTEA_HepaRG_NFKB1: Life Technologies and Expression Analysis (LTEA) Assay for Nuclear Factor Kappa B Subunit 1 (NFKB1) using HepaRG (AID 2283521)
Outline: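 NFKB1 transcript was measured by TaqMan qRT-PCR on Fluidigm arrays, normalised to three housekeeping genes and fitted in both directions against 0.5% DMSO. HepaRG cells were dosed in duplicate for 48 h in serum-free induction medium, eight half-log steps from 100 uM.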

[6] = read-out: Protein phosphatase 2A (PPP2R4), PTPA (gene 5524); experiment: LTEA_HepaRG_PPP2R4: Life Technologies and Expression Analysis (LTEA) Assay for Protein phosphatase 2A (PPP2R4) using HepaRG (AID 2283522)
Outline: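 HepaRG, 48 h exposure, 8-pt half-log series from 100 uM, 0.5% DMSO vehicle, duplicates. Readout: PPP2R4 mRNA, Fluidigm qRT-PCR, housekeeping-normalized. Bidirectional curve fit vs DMSO baseline.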

[7] = read-out: Phosphatase and tensin (PTEN), PTEN (gene 5728); experiment: LTEA_HepaRG_PTEN: Life Technologies and Expression Analysis (LTEA) Assay for Phosphatase and tensin (PTEN) using HepaRG (AID 2283523)
Outline: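 Expression of PTEN is quantified in the human liver line HepaRG following two days of dosing (top concentration 100 uM, half-log dilutions, 0.5% DMSO). Values derive from bidirectional curve fitting relative to DMSO controls.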

[8] = read-out: solute carrier (SLC22A1), SLC22A1 (gene 6580); experiment: LTEA_HepaRG_SLC22A1: Life Technologies and Expression Analysis (LTEA) Assay for solute carrier (SLC22A1) using HepaRG (AID 2283524);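 as to AC50: differentiated human HepaRG liver cells in serum-free induction medium; TaqMan qRT-PCR normalized to ACTB GAPDH and POLR2A housekeeping genes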
Outline: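 Transcript induction or suppression of SLC22A1 in human HepaRG cultures is scored after 48 h chemical treatment, with DMSO (0.5%) as baseline for bidirectional fitting. Concentrations span eight half-log points topping at 100 uM.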

[9] = read-out: Pyruvate Dehydrogenase Kinase 4 (PDK4), PDK4 (gene 5166); experiment: LTEA_HepaRG_PDK4: Life Technologies and Expression Analysis (LTEA) Assay for Pyruvate Dehydrogenase Kinase 4 (PDK4) using HepaRG (AID 2283525)
Outline: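 Eight-point, half-log concentration series (max 100 uM, 0.5% DMSO) applied to differentiated HepaRG cells for 48 h in duplicate. Endpoint: PDK4 mRNA induction or repression by qRT-PCR against DMSO baseline.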

Measured: AC50

Sequence of Nuclear factor NF-kappa-B p105 subunit (Homo sapiens) (P19838 whole entry, looked up): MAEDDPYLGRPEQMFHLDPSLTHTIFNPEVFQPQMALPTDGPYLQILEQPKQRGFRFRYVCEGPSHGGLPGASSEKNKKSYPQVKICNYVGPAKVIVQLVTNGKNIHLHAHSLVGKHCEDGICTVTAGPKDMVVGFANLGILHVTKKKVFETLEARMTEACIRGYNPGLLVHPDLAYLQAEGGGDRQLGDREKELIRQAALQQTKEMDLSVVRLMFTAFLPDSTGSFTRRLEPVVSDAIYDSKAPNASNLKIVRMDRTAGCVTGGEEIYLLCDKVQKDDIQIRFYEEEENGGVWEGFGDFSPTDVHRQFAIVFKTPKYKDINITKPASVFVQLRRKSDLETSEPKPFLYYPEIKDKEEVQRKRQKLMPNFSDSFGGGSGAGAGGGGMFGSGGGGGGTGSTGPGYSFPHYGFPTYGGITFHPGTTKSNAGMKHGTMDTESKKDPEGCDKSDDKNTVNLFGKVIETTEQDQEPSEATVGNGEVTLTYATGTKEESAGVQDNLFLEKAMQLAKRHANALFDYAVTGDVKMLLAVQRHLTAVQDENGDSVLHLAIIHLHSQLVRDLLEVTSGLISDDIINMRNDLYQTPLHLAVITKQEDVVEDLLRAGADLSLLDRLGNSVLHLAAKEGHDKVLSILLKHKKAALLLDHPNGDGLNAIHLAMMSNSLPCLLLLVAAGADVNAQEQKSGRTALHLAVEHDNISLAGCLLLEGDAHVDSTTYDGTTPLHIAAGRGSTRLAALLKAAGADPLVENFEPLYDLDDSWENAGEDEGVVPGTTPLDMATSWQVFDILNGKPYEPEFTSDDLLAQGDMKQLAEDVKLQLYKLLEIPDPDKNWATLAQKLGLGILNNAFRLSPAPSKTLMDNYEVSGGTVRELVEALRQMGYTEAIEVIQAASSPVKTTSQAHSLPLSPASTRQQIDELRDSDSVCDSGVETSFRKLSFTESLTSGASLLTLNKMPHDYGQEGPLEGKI

CC(C)Oc1cccc(NC(=O)c2ccccc2C(F)(F)F)c1
active: [4] 78.5 µM | [9] 50 µM
inactive: [1] | [2] | MYC, MYC (gene 4609) | [3] | [5] | [6] | [7] | [8]

Cc1ccc(N=CN(C)C=Nc2ccc(C)cc2C)c(C)c1
inactive: [1] | [2] | MYC, MYC (gene 4609) | [3] | [4] | [6] | [7] | [8] | [9]

CS(=O)(=O)c1ccc(C(=O)C2C(=O)CCCC2=O)c([N+](=O)[O-])c1
inactive: [1] | [2] | MYC, MYC (gene 4609) | [3] | [4] | [5] | [6] | [7] | [8] | [9]

Cc1cnc(C2=NC(C)(C(C)C)C(=O)N2)c(C(=O)O)c1 (stereo not drawn)
inactive: [1] | [2] | MYC, MYC (gene 4609) | [3] | [4] | [6] | [7] | [8] | [9]

CCOc1nc(F)cc2nc(S(=O)(=O)Nc3c(Cl)cccc3Cl)nn12
inactive: [1] | [2] | MYC, MYC (gene 4609) | [4] | [5] | [6] | [7] | [9]
active: [3] 50 µM | [8] 50 µM

CC1(C)C(C=C(Cl)Cl)C1C(=O)OC(C#N)c1cccc(Oc2ccccc2)c1 (stereo not drawn)
active: [4] 50 µM | [9] 50 µM
inactive: [2] | MYC, MYC (gene 4609) | [3] | [5] | [6] | [7] | [8]

CC(C)(C)C(=O)C(Oc1ccc(Cl)cc1)n1cncn1 (stereo not drawn)
inactive: [1] | [2] | MYC, MYC (gene 4609) | [3] | [4] | [5] | [6] | [7] | [8] | [9]

COc1ccc(-c2ccccc2)cc1NNC(=O)OC(C)C
inactive: [1] | [2] | MYC, MYC (gene 4609) | [3] | [4] | [5] | [6] | [7] | [8] | [9]

N#CN=C1SCCN1Cc1ccc(Cl)nc1
inactive: [1] | [2] | MYC, MYC (gene 4609) | [3] | [4] | [5] | [6] | [7] | [8] | [9]

Cn1c(-c2ccccc2)cc(-c2ccccc2)[n+]1C
inactive: [6] | [9]
active: [1] 28.7 µM | MYC, MYC (gene 4609) 3.12 µM | [3] 88.9 µM | [4] 10.7 µM | [7] 88.3 µM | [8] 34.5 µM

CN=C=S
inactive: [1] | [2] | MYC, MYC (gene 4609) | [3] | [4] | [5] | [6] | [7] | [8] | [9]

CO/N=C(/C1=NOCCO1)c1ccccc1Oc1ncnc(Oc2ccccc2Cl)c1F
inactive: [5] | [6] | [7]
active: [1] 26.4 µM | [2] 50 µM | MYC, MYC (gene 4609) 29.9 µM | [3] 50 µM | [4] 5.88 µM | [8] 24.8 µM | [9] 11.7 µM

CCOc1nc(C(Cl)(Cl)Cl)ns1
inactive: [2] | [4]
active: [1] 0.682 µM | MYC, MYC (gene 4609) 1.03 µM | [3] 2.93 µM | [5] 1.72 µM | [6] 0.801 µM | [7] 1.25 µM | [8] 1.34 µM | [9] 0.95 µM

CS(=O)(=O)c1cc(C(F)(F)F)ccc1C(=O)c1cnoc1C1CC1
inactive: [1] | [2] | MYC, MYC (gene 4609) | [3] | [4] | [5] | [6] | [7] | [8] | [9]

CC(C)=CC1C(C(=O)OCc2coc(Cc3ccccc3)c2)C1(C)C (stereo not drawn)
active: [9] 50 µM
inactive: [1] | [2] | MYC, MYC (gene 4609) | [3] | [4] | [5] | [6] | [7] | [8]

COP(=S)(OC)Oc1ccc([N+](=O)[O-])c(C)c1
inactive: [1] | [2] | MYC, MYC (gene 4609) | [3] | [4] | [6] | [7] | [8] | [9]

O=C(Nc1ccccc1-c1ccc(Cl)cc1)c1cccnc1Cl
active: [4] 21 µM
inactive: [1] | [2] | MYC, MYC (gene 4609) | [3] | [5] | [6] | [7] | [8] | [9]

O=c1n(Cl)c(=O)n(Cl)c(=O)n1Cl
inactive: [1] | [2] | MYC, MYC (gene 4609) | [3] | [4] | [5] | [6] | [7] | [8] | [9]

COc1cc(OC)nc(NC(=O)NS(=O)(=O)c2ncccc2OCC(F)(F)F)n1
inactive: [1] | [2] | MYC, MYC (gene 4609) | [3] | [4] | [5] | [6] | [7] | [8]
active: [9] 0.129 µM

Cc1c(COC(=O)[C@@H]2[C@H](/C=C(\Cl)C(F)(F)F)C2(C)C)cccc1-c1ccccc1
active: [5] 0.703 µM
inactive: [1] | [2] | MYC, MYC (gene 4609) | [3] | [4] | [6] | [7] | [8] | [9]

CCCCOCN(C(=O)CCl)c1c(CC)cccc1CC
active: [9] 50 µM
inactive: [1] | [2] | MYC, MYC (gene 4609) | [3] | [4] | [5] | [6] | [7] | [8]

COCC(=O)N(c1c(C)cccc1C)C(C)C(=O)OC (stereo not drawn)
inactive: [1] | [2] | MYC, MYC (gene 4609) | [3] | [4] | [6] | [7] | [8] | [9]

CC(C)N1C(=O)N(c2ccccc2)CSC1=NC(C)(C)C
active: [1] 81.4 µM | MYC, MYC (gene 4609) 72.2 µM | [3] 26.4 µM | [4] 12.7 µM | [6] 77.4 µM | [8] 81.4 µM | [9] 87.8 µM
inactive: [2] | [5] | [7]

CCOP(=S)(OCC)Oc1nc(Cl)n(C(C)C)n1
active: [8] 12.2 µM | [9] 1.82 µM
inactive: [1] | [2] | MYC, MYC (gene 4609) | [3] | [4] | [5] | [6] | [7]

COC(=O)c1c(C(F)F)nc(C(F)(F)F)c(C2=NCCS2)c1CC(C)C
inactive: [1] | [2] | MYC, MYC (gene 4609) | [3] | [4] | [5] | [6] | [7] | [8] | [9]

N#Cc1c[nH]cc1-c1cccc2c1OC(F)(F)O2
inactive: [1] | [2] | [3] | [5] | [6] | [7]
active: MYC, MYC (gene 4609) 80.3 µM | [4] 74.2 µM | [8] 40.7 µM | [9] 83.9 µM

CCOc1cc(C(C)(C)C)ccc1C1COC(c2c(F)cccc2F)=N1 (stereo not drawn)
active: MYC, MYC (gene 4609) 33 µM
inactive: [1] | [2] | [3] | [4] | [5] | [6] | [7] | [8] | [9]

O=C1C2CC=CCC2C(=O)N1SC(Cl)(Cl)Cl (stereo not drawn)
inactive: [1] | MYC, MYC (gene 4609) | [3] | [4] | [5] | [6] | [7] | [8] | [9]
active: [2] 49.2 µM

C=C(C)CN(CC)c1c([N+](=O)[O-])cc(C(F)(F)F)cc1[N+](=O)[O-]
inactive: [2] | MYC, MYC (gene 4609) | [3] | [4] | [5] | [6] | [7] | [8] | [9]

CCNC(=O)NC(=O)C(C#N)=NOC
active: [4] 50 µM | [8] 74.2 µM
inactive: [1] | [2] | MYC, MYC (gene 4609) | [3] | [6] | [7] | [9]

COP(=O)(OC)O/C(C)=C/C(=O)N(C)C
inactive: [2] | MYC, MYC (gene 4609) | [3] | [4] | [5] | [6] | [7] | [8] | [9]

Nc1c(Cl)c(Cl)nc(C(=O)O)c1Cl
inactive: [2] | MYC, MYC (gene 4609) | [3] | [4] | [5] | [6] | [7] | [8] | [9]

N#Cc1c(Cl)cccc1Cl
inactive: [1] | [2] | MYC, MYC (gene 4609) | [3] | [4] | [5] | [6] | [7] | [8] | [9]

CC(C)Nc1nc(Cl)nc(NC(C)C)n1
inactive: [1] | [2] | MYC, MYC (gene 4609) | [3] | [6] | [7] | [8] | [9]
active: [4] 27.2 µM

From PubChem BioAssay (EPA / NIEHS)
